This is a sample that favours compounds with a hit; in the whole collection about 2.2% have one here.
PGC1a acetyl inh: inhibitors of PGC1a acetylation signal, primary screen, cell-based, U2OS, AlphaScreen, inhibitor mode; inhibition, % at 15.6 µM; 350,000 compounds, 0.17% hits; AlphaScreen anti-acetyl-lysine; with virally co-expressed GCN5 acetyltransferase;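 active means every replicate shows inhibition of at least 40%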;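 further: 0% = neutral control wells and 100% = positive control wells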
TRPM1 prom inh: inhibitors of MITF-dependent TRPM1 promoter reporter, primary screen, cell-based, SK-MEL-5, single point, luciferase | AID 488899, 2010 | 330,000 compounds, 0.83% hits | SK-MEL-5 TRPM1 promoter luciferase, 24 h | inhibition, % at 12.5 µM;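 active means mean inhibition across replicates of 60% or more, whatever share of single replicates reaches that level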
LGR2 inh: inhibitors of bursicon-induced LGR2 CRE-luciferase signal, primary screen, cell-based, HEK293, CRE-luciferase reporter, bursicon stimulation. bursicon-stimulated, 4 h. inhibition, % at 9.99 µM. 380,000 compounds, 0.35% hits;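 active means drop in luminescence signal, shown as inhibition above about 50% in the replicate tests, limit read from the data, passing the limit was not always enough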;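 further: agonist challenge used bursicon conditioned medium at about half maximal strength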
LMP1 NFkB inh: EBV LMP1-driven NF-kappaB luciferase reporter inhibitors, primary screen, cell-based, luminescence, single point | AID 504558, 2011 | inhibition, % at 12.5 µM | LMP1-induced NF-kappaB luciferase reporter cells | 350,000 compounds, 0.69% hits; in the data active means inhibition above about 41%;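 further: 0% = neutral control wells and 100% = reference inhibitor control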
EWS-Fli inh: EWS/Fli-driven NR0B1 reporter inhibitors, primary screen, A673 cells, NR0B1 luciferase, luminescence, MLPCN library; viability-normalised; inhibition, % at 12.6 µM; 350,000 compounds, 0.67% hits; AID 651661, 2012;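 active means mean inhibition of at least 50% after viability correction, with every replicate also passing that limit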;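 further: firefly luciferase signal divided by Alamar Blue viability fluorescence both relative to DMSO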
PAX8 inh HTS: inhibitors of PAX8-driven TPO luciferase reporter, primary screen, RMG-I cells, single concentration; 360,000 compounds, 1.2% hits; SteadyGlo, 24 h; inhibition, % at 12.6 µM;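 active means mean replicate inhibition at least 60% with every replicate also reaching 60%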;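 further: luciferase light reporting Pax8 driven TPO promoter activity; plate controls were median of neutral control wells for no effect and mitoxantrone controls for full effect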
* hit, by the source's call; · = not tested or not shown; ! = repeats disagree.

SMILES	PGC1a acetyl inh	TRPM1 prom inh	LGR2 inh	LMP1 NFkB inh	EWS-Fli inh	PAX8 inh HTS
O=C(O)[C@H]1[C@H](CO)[C@H]2Cn3c(ccc(-c4ccccc4)c3=O)[C@@H]1N2C(=O)C1CCCCC1	2	·	3	·	0	-2
CCCCCn1c(=O)c(C(=O)Nc2ccccc2S(N)(=O)=O)c(O)c2ccccc21	15	5	26	23	16	83*
O=c1[nH]c2ccccc2n1C1CCN(C(c2cccs2)c2nnnn2Cc2ccccc2)CC1 (stereo not drawn)	4	·	41	·	33	87*
CCOC(=O)[C@@H]1[C@@H]2NC(=S)N(C)[C@@]1(COCc1ccc(OC)cc1)Oc1ccccc12	0	·	·	·	-10	8
O=C1C(=O)c2cccc3cccc1c23	·	2	8	6	26	15
CCCN1[C@@H]2c3ccc(-c4ccc(F)cc4)c(=O)n3C[C@H]1[C@H](CO)[C@H]2C(=O)OC	-5	·	-9	·	-4	8
Cc1cccc(C)c1-n1nnnc1C(c1cccs1)N1CCC(n2c(=O)[nH]c3ccccc32)CC1 (stereo not drawn)	-53	·	15	·	4	-14
Nc1ncnc2c1ncn2[C@@H]1O[C@H](COP(=O)(O)CP(=O)(O)O)[C@@H](O)[C@H]1O	-5	2	33	8	9	-17
CC(=O)c1ccc2c(c1)C1C(Cl)C(Sc3ccccc3[N+](=O)[O-])CC1C(c1ccccc1)N2 (stereo not drawn)	14	14	·	0	·	22
COc1ccc(-c2ccc3n(c2=O)C[C@H]2[C@H](CO)[C@@H](C(=O)O)[C@@H]3N2C(=O)c2ccccc2F)cc1	·	·	-6	·	-9	·
CC1(C(=O)O)CC12c1ccccc1-c1ccccc12 (stereo not drawn)	·	0	8	74*	2	·
Cc1ccc(C(=O)N[C@@H](C)CN2C3=NC[C@@H](Cc4ccccc4)N3C[C@H]2Cc2ccc(O)cc2)cc1Br	·	·	30	·	24	111*
CC1CCC(C(C)C)C(OC(=O)Cn2c(COc3ccccc3)[n+](C)c3ccccc32)C1 (stereo not drawn)	-28	97*	43	-4	20	91*
CC1CC(C)(O)CC(C(O)CC2CC(=O)NC(=O)C2)C1=O (stereo not drawn)	77*	67*	102*	90*	46	123*
O=C(O)[C@H]1[C@H](CO)[C@H]2Cn3c(ccc(C4=CCCC4)c3=O)[C@@H]1N2C(=O)Cc1ccccn1	·	·	11	·	3	·
CC=CC(C)=CC(C)C(=O)CC(O)CC1CC(=O)NC(=O)C1 (stereo not drawn)	·	·	17	14	-22	14
CCNC(=O)[C@H]1O[C@@H](n2cnc3c(N)ncnc32)[C@H](O)[C@@H]1O	-2	5	3	17	-2	-6
COC(=O)[C@H]1[C@H](CO)[C@H]2Cn3c(ccc(-c4ccc(F)cc4)c3=O)[C@@H]1N2Cc1ccccc1	·	·	-10	·	-7	-2
CNC(=O)Oc1cccc(-c2cn3cc(Cl)ccc3n2)c1	·	21	82*	9	·	14
CCN(CC)c1ccc(N=Cc2c(O)n(CCc3ccc(OC)c(OC)c3)c(=O)[nH]c2=O)cc1	·	29	51*	29	·	-23
CC(C)(O)/C=C/C(=O)C(C)(O)C1C(O)CC2(C)C3CC=C4C(C=C(O)C(=O)C4(C)C)C3(C)C(=O)CC12C (stereo not drawn)	·	·	88*	45*	30	91*
CC(C)c1oc(=O)cc2c1[C@@H](O)[C@H]1OC(=O)[C@@]3(C)C[C@@H](O)[C@@H](O)[C@@]2(C)C13 (stereo partly drawn)	·	64*	78*	17	49	86*
O=C1NC(=O)C(=Cc2ccc(-c3ccc(Cl)cc3)o2)C(=O)N1	5	68*	·	1	·	·
Cc1cc(N(CCCl)CCCl)ccc1/C=N/NC(=O)c1ccco1	-11	-21	·	53*	·	·
CC(=O)c1ccc2c(c1)C1C(Cl)C(Sc3ccccc3[N+](=O)[O-])CC1C(c1ccccc1[N+](=O)[O-])N2 (stereo not drawn)	-13	2	·	-18	·	63*
CCCC#Cc1ccc([C@@H]2[C@H]3CN(C(=O)Cc4ccccn4)CCCCN3[C@H]2CO)cc1	-3	·	-11	·	0	-2
